High-throughput results: PubChem BioAssay, National Center for Advancing Translational Sciences (NCATS)
RORg inh: blocks mouse ROR gamma transcriptional activity; P51450; Drosophila S2 Gal4-RORgamma UAS-luciferase reporter, 20 h; Potency, µM (titrated, usually from 53.6 µM), hits mostly inhibitors; 5.4% of 310,000 active; also: nearly all actives have a fitted effect of over 60% in size
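Using a luciferase readout, inhibitors were identified by reduced reporter activity in Drosophila cells coexpressing a copper-inducible Gal4–ROR gamma fusion and UAS-driven Photinus luciferase, incubated 20 hr after 700 uM copper sulfate.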
ELG1 repair inh: inhibitors of ELG1-dependent DNA repair in HEK293T cells; HEK293T ELG1-luciferase reporter, luminescence, 16 h; DNA damage induced by 5-fluorouridine; Potency, µM (series often up to 46.1 µM), most hits filed as inhibitors; 2.3% of 330,000 active; also: nearly all actives have a fitted effect of over 55% in size
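5-Fluorouridine DNA damage + compound/DMSO, 2,000 cells/well, 16 h, 37 °C/5% CO2. ONE-Glo, 30 min RT, luminescence. Readout = decrease in reporter signal.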
TDP1 cell CPT: growth inhibition of DT40 Tdp1-/-;hTDP1 cells with camptothecin (screen for TDP1 inhibitors) | chicken DT40 Tdp1-/-;hTDP1 cells + 20 nM CPT, ATP luminescence, 48 h | Potency, µM (top dose mostly 46.2 µM), actives largely listed as inhibitors | 12% of 420,000 active; also: nearly all actives have a fitted effect of over 55% in size
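Chicken DT40 Tdp1-/- cells stably complemented with human TDP1 were seeded at 400 cells/well in medium containing 20 nM camptothecin, exposed to pin-transferred compounds, and grown at 37 °C for at least 48 hr. Viability was read as ATP luminescence.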
TDP1 cell noCPT: qHTS for Inhibitors of human tyrosyl-DNA phosphodiesterase 1 (TDP1): qHTS in cells in absence of CPT; Potency, µM (titrated, usually from 46.2 µM), hits mostly inhibitors; DT40 Tdp1-/- hTDP1 cells, no CPT, ATP luminescence, 48 h; 15% of 420,000 active; also: nearly all actives have a fitted effect of over 55% in size
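Chicken DT40 Tdp1-/- cells complemented with human TDP1, screened without camptothecin (DMSO vehicle only), 400 cells/well. Compounds pin-transferred, cells incubated at 37 °C for at least 48 hr. Growth read as ATP-dependent luminescence (CellTiter-Glo, 30 min at RT).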
VP16 counter: counter-screen for ROR gamma inhibitors: Gal4-VP16 reporter | 3.5% of 310,000 active | Drosophila S2 Gal4-VP16 UAS-luciferase, luminescence, 20 h | Potency, µM (series often up to 53.6 µM), usual class: inhibitors;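 also: Gal4-VP16 expression switched on by copper sulfate through the metallothionein promoter; nearly all actives have a fitted effect of over 50% in size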
12-LOX inh: ALOX12 (human) lipoxygenase inhibition; P18054; 1.1% of 580,000 active; Potency, µM (highest dose often 108 µM), hits mostly inhibitors; purified 12hLO, xylenol orange hydroperoxide absorbance
Target sequence (P18054 whole entry, looked up): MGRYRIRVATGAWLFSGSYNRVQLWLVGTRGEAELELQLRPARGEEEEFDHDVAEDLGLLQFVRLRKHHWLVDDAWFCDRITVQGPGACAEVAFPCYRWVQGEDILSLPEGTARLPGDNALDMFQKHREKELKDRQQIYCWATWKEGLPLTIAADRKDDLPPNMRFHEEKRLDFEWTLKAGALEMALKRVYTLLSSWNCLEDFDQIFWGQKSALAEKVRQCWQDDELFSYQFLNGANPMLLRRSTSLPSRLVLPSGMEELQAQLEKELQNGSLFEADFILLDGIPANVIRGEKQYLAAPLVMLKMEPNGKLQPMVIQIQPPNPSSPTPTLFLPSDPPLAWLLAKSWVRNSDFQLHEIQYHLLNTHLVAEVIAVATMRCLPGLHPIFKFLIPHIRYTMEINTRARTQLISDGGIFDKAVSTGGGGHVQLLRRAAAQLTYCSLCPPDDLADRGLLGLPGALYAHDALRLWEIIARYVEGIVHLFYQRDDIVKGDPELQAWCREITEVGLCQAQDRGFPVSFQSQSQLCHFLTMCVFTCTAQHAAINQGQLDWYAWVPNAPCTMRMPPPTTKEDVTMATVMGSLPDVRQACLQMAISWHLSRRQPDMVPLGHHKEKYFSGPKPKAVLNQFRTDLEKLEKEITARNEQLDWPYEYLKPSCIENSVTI
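Purified human 12hLO at 150 nM in 25 mM Hepes, 0.01% Triton X-100, pH 7.0, preincubated 15 min at room temperature with compound. Reaction started with 40 uM arachidonic acid, 30 min at room temperature. Hydroperoxide measured by Fe-xylenol orange, 573/405 nm absorbance ratio.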
Numbers stand for hits; i = inactive; ? = inconclusive; nt = no result given; ! = not active in a repeat; [ ] = another dose, or the depositor's remark. A selection: hits, their analogues and other compounds. The true share with any hit is near 15%. Calls follow the shape of the dose curve; as a rule, active = well fitted curve in the direction sought with a large enough effect; inconclusive = small, poorly fitted or top-dose-only effect, or another doubt; inactive = no such curve, though single readings can be large; an effect the other way counts as inactive or inconclusive.

SMILES	RORg inh	ELG1 repair inh	TDP1 cell CPT	TDP1 cell noCPT	VP16 counter	12-LOX inh
COc1ccc(NC(=O)CSc2nc3ccc(Nc4nc(N5CCOCC5)nc(N5CCOCC5)n4)cc3s2)cc1	?	2.31µM	11.6µM	6.51µM	?	i
Cc1cccc(C)c1NC(=O)C(c1ccccc1)n1c(=O)c(-c2cc3ccccc3[nH]2)nc2ccccc21 (stereo not drawn)	nt	nt	16µM	15µM	nt	?
COc1cccc(N2CCN(C(=O)c3cc(-c4ccccc4)nc4c3cnn4C(C)C)CC2)c1	nt	12µM	?	?	nt	i
CCOc1ccc(NC(=O)c2cc3cc(C)ccc3[nH]2)cc1	nt	nt	nt	nt	nt	i
CCOC(=O)C1=C[C@@H](CC)N(S(=O)(=O)c2ccc([N+](=O)[O-])cc2)[C@H]1c1ccccc1	nt	nt	21µM	?	nt	i
N#C/C(=C/c1ccc(C#N)cc1)c1nc2ccccc2[nH]1	nt	nt	nt	nt	nt	i
CC(=O)C1CCC2C3CCC4CC(=O)CCC4(C)C3C=CC12C (stereo not drawn)	nt	nt	i	15µM	nt	i
CCc1nc(SCC(=O)N2CCC(C)CC2)c2c(=O)n(C)c(=O)n(C)c2n1	?	20.6µM	?	25.9µM	i	i
OC(c1cccc(C(F)(F)F)c1)c1nc(Nc2ccc(F)cc2)n[nH]1 (stereo not drawn)	nt	nt	nt	nt	nt	i
S=c1[nH]nc(-c2ccco2)n1/N=C/C=C/c1ccco1	7.1µM	i	i	?	10µM	?
COc1ccc(-c2cc(C(=O)OCC(=O)c3c(N)n(C)c(=O)n(C)c3=O)c3ccccc3n2)cc1	i	i	4.11µM	1.64µM	i	i
O=C(O)C(c1c[nH]c2ccc(Br)cc12)N1CCN(CCOc2ccc(Cl)cc2)CC1 (stereo not drawn)	nt	nt	nt	nt	nt	i
COC(=O)c1ccc(NC(=O)CN(c2ccc(OC)cc2)S(C)(=O)=O)cc1	?	?	i	?	i	i
Cc1ccc2oc(C(=O)N(Cc3sccc3C)C3CCS(=O)(=O)C3)c(C)c2c1 (stereo not drawn)	nt	nt	5.8µM	5.2µM	nt	i
Clc1ccc(/C=N/Nc2nc(Cl)nc3ccccc23)cc1	i	?	?	?	?	i
CCn1c(CSc2nnc(C3CC3)o2)nc2cc(S(=O)(=O)N(C)C)ccc21	nt	nt	nt	nt	nt	i
CCN1C(=O)NC(c2ccc(F)c(Br)c2)C(C(=O)Nc2cc(C)on2)=C1C (stereo not drawn)	nt	nt	nt	nt	nt	i
Cc1cccc(N2CC(C(=O)Nc3nnc(SCCC4OCCO4)s3)CC2=O)c1 (stereo not drawn)	i	i	i	i	i	8.91µM
CCOC(=O)c1c(C)[nH]c(CCC(=O)Nc2ccc(C)c(F)c2)c1C	nt	nt	21µM	15µM	nt	?
Cc1ccc(NC(=O)C2C3CC/C=C\CC/C=C/CCC32)cc1C (stereo not drawn)	nt	nt	nt	nt	nt	i
CCOC1CCOC2(CCN(C(=O)c3ccoc3)CC2)C1 (stereo not drawn)	nt	nt	nt	nt	nt	i
Cc1cc(OC(=O)c2cccs2)cc(OC(=O)c2cccs2)c1	nt	nt	nt	nt	nt	i
Cc1ccc(C2(C)NC(=O)N(CC(=O)Nc3ccc4c(c3)CCC4)C2=O)cc1 (stereo not drawn)	nt	i	?	i	nt	i
O=C(NC(=S)Nc1ccccc1N1CCCC1)c1ccco1	i	i	i	?	i	?
O=C(NC1CCCC1)N1CCCCC1c1nc(-c2cnccn2)n[nH]1 (stereo not drawn)	nt	nt	nt	nt	nt	i
SMILES	RORg inh	ELG1 repair inh	TDP1 cell CPT	TDP1 cell noCPT	VP16 counter	12-LOX inh
CC(=O)Nc1nonc1-c1nnc(SCc2ccc(C)cc2)n1C	nt	nt	?	i	nt	i
COC(=O)C1CCN(C(=O)c2oc3c(Cl)cc(C)cc3c2C)CC1	i	?	?	21µM	i	i
Cc1cc(=O)[nH]c(N/N=C/c2c(C)oc3ccccc23)n1	i	i	12µM	?	i	?
Cc1onc(-c2ccccc2Cl)c1C(=O)NNC(=O)c1ccccc1F	i	?	i	i	i	i
Cc1cccc(N(Cc2cc3ccccc3[nH]c2=O)C(=O)c2ccco2)c1C	i[10 µM]	i	26µM	i	i	i
C/C(=N\NC(=O)c1ccc(C(C)(C)C)cc1)c1ccc(C)cc1C	nt	nt	nt	nt	nt	i
Cc1[nH]c(=O)c(C#N)cc1C(=O)N1CCCC2(CCC(=O)N(C3CC3)C2)C1 (stereo not drawn)	nt	nt	nt	nt	nt	i
NNC(=O)c1cccc(COc2ccc(Br)cc2)c1	?	?	20.6µM	?	i	i
CCc1cc(=O)oc2cc(OC(C)C(=O)NCc3cccnc3)ccc12 (stereo not drawn)	nt	nt	nt	nt	nt	i
CCn1c(-c2ccccc2)nn(CC(=O)NCCc2ccc(C)o2)c1=O	nt	nt	nt	nt	nt	i
O=C(O)CN1C(=O)/C(=C\c2cccc(OCc3ccccc3F)c2)SC1=S	?	i	i	i	i	40µM
O=C(N/N=C/c1ccc2ncccc2c1)c1ccco1	7.9µM	?	i	i	?	i
CN1CCN(C2=C(Cl)C(=O)c3ccccc3C2=O)CC1	nt	nt	2.3µM	2.6µM	nt	?
CSCC[C@@H]1NC(=O)c2cc(NC(=O)Cn3ccc4ccccc43)ccc2NC1=O	nt	nt	nt	nt	nt	35.5µM
O=C(Cc1ccc(F)cc1)N1CCN(C(=O)c2nnn3c2COC(c2ccc(Cl)cc2)C3)CC1 (stereo not drawn)	nt	nt	nt	nt	nt	i
Cc1ccc(N2CCC(N[C@@H]3CC[C@@H](N)C3)CC2)cc1Cl	nt	nt	nt	nt	nt	i
COc1ccccc1C(=O)Nc1c(C(=O)N2CCN(c3ccc(F)cc3)CC2)oc2ccccc12	nt	nt	i	i	nt	i
S=C(Nc1ccc(OCc2ccccc2)cc1)Nc1cccc(Cl)c1Cl	?	?	?	?	i	i
CCCCCn1nc(C)c(/C=N/NC(=O)c2ccoc2C)c1C	?	?	?	i	8.91µM	i
CC(=O)N1CCC2(CC1)C(=O)NN=C2c1ccccn1	nt	nt	nt	nt	nt	i
Cc1c(O)c(=O)ccn1Cc1ccccc1	?	?	23µM	18µM	i[10 µM]	?
COc1ccc(/C=N/Nc2nnc(Cc3ccc(OC)c(OC)c3)c(=O)[nH]2)cc1	i	?	26µM	16µM	i	i
Cc1cccc(-c2n[nH]c(=S)n2/N=C/c2ccco2)c1	8.9µM	i	i	i	?	?
O=C(NCc1cccc(Cl)c1)c1cccc2c(-c3cccnc3)coc12	nt	nt	16µM	?	nt	i
CCS(=O)(=O)Nc1ccc(Cc2ccc(NS(=O)(=O)CC)cc2)cc1	1.3µM	?	?	?	?	i
SMILES	RORg inh	ELG1 repair inh	TDP1 cell CPT	TDP1 cell noCPT	VP16 counter	12-LOX inh
Cc1noc(C)c1S(=O)(=O)N1CCc2nn(C)c(=O)n2CC1	nt	nt	nt	nt	nt	i
COc1ccc2[nH]c(S(=O)Cc3ncc(C)c(OC)c3C)nc2n1 (stereo not drawn)	i	nt	?	27µM	i	nt
CCCCCc1ccc(C(=O)C(C)C)cc1	nt	nt	nt	nt	nt	i
CN(C)CCCNc1ncnc2scc(-c3ccccc3)c12	i	i	i	?	i	i
COc1ccc(OC)c(CCNC(=O)c2cnn(-c3ccccc3)c2C2CCN(C(=O)OC(C)(C)C)CC2)c1	nt	nt	13µM	23µM	nt	i
CCCC(CCC)C(=O)Nc1cccc(-c2nc3cccnc3s2)c1	nt	nt	i	i	nt	?
